# Bioassay records from PubChem BioAssay.
# L3MBTL1 inh – qHTS Assay for the Inhibitors of L3MBTL1; 230,000 tested, 0.66% active; Lethal(3)malignant brain tumor-like protein 1 (Homo sapiens), Q9Y468; Potency, µM (highest dose often 57.1 µM), for inactives: at the top dose activity, negative = inhibition, most hits filed as inhibitors; AlphaScreen L3MBTL1–H3K9me1 peptide binding; further: on the % scale 0 is the no-effect control and ±100 the full control effect; nearly all actives have a fitted effect of over 60% in size
#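 Read-out is AlphaScreen signal from streptavidin donor and nickel chelate acceptor beads (10 ug/mL final each) bridging L3MBTL1 (50 nM) and biotinylated K9-monomethylated H3(1-15) peptide (75 nM), after 30 min compound exposure at room temperature.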
# G9a block – qHTS Assay for Inhibitors of Histone Lysine Methyltransferase G9a. 350,000 tested, 8.8% active. Potency, µM (top dose mostly 102 µM), without a hit: top-dose activity, negative = inhibition, most hits filed as inhibitors. AID 504332, 2011. Histone-lysine N-methyltransferase EHMT2 (Homo sapiens), Q96KQ7. G9a H3K9 monomethylation, AlphaScreen, 2 h; further: on the % scale 0 is the no-effect control and ±100 the full control effect; nearly all actives have a fitted effect of over 75% in size
# Target sequence (Q96KQ7 913-1193 limits assumed): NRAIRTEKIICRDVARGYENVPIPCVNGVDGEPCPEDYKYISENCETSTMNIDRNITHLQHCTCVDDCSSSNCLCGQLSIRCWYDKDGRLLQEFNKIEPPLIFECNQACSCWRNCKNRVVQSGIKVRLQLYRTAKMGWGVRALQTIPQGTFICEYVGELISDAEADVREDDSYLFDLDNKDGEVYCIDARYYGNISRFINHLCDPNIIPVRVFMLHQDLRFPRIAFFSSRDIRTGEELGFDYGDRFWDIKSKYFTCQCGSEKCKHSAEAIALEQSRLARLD
#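 AlphaScreen detection with an anti-monomethyl H3K9 antibody quantified product after a 2 h room-temperature reaction containing 500 nM biotinylated H3K9 peptide, 20 µM SAM and 20 nM enzyme, which had been preincubated 15 min with compound.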
# BAZ2B inh – qHTS Assay for Inhibitors of BAZ2B | Bromodomain adjacent to zinc finger domain protein 2B (Homo sapiens), Q9UIF8 | AlphaScreen BAZ2B-H3K14Ac peptide displacement | Potency, µM (highest dose often 114 µM), for inactives: at the top dose activity change, negative = inhibition, most hits filed as inhibitors | 360,000 tested, 4.4% active | AID 504333, 2011; further: on the % scale 0 is the no-effect control and ±100 the full control effect; nearly all actives have a fitted effect of over 60% in size
#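 AlphaScreen luminescence quantifies BAZ2B engagement of H3K14Ac peptide; the protein and biotinylated peptide are both at 50 nM final, buffer PBS pH 7.4 with 0.01% Tween-20, all steps at room temperature.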
# GLS inhibitor – qHTS for Inhibitors of Glutaminase (GLS); Potency, µM (highest dose often 45.5 µM), without a hit: top-dose activity change, negative = inhibition, hits mostly inhibitors; GLS enzymatic activity, qHTS titration; 410,000 tested, 0.21% active; further: on the % scale 0 is the no-effect control and ±100 the full control effect
#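 Human kidney-isoform GLS in 45 mM KH2PO4 pH 8.2, 0.02% Tween-20, with compound, started with 1mM L-Glutamine (added stock). Glutamate oxidase/HRP/Amplex red coupled fluorescence read at start and after 30 min at RT.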
# JMJD2A Tudor inh – qHTS Assay for Inhibitors of JMJD2A-Tudor Domain | 390,000 tested, 4.4% active | AlphaScreen JMJD2A-Tudor / H3K4me3 peptide binding | Potency, µM (titrated, usually from 114 µM), inactives show at the highest dose activity change, negative = inhibition, hits mostly inhibitors | Lysine-specific demethylase 4A (Homo sapiens), O75164 | AID 504339, 2011; further: on the % scale 0 is the no-effect control and ±100 the full control effect; nearly all actives have a fitted effect of over 50% in size
# HP1b binding inh – HTS for Inhibitors of HP1-beta Chromodomain Interactions with Methylated Histone Tails | Potency, µM (highest dose often 114 µM), inactives show at the top dose activity change, negative = inhibition, hits mostly inhibitors | AID 540317, 2011 | AlphaScreen HP1-beta / biotin-H3K9me3 peptide binding | 390,000 tested, 0.56% active | Chromobox protein homolog 1 (Homo sapiens), P83916; further: nearly all actives have a fitted effect of over 70% in size
# Target sequence (P83916 whole entry, looked up): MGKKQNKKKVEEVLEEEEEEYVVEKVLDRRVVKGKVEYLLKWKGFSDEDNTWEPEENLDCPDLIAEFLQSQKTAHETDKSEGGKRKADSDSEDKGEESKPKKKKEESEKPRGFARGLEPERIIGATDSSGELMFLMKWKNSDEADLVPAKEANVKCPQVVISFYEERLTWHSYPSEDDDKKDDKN
#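 Compound inhibition of the preformed complex between 50 nM HP1-beta and 50 nM biotinylated H3K9me3 peptide was read by AlphaScreen. Buffer was PBS pH 7.4 with 0.01% Tween-20. Incubations ran 30 min at room temperature, with 10 ug/mL donor/acceptor beads.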
# * marks the source's active call; other numbers are inactive results; u = inconclusive; x = no result shown; [ ] = dose if it differs, or a comment. In the library only some 10% were active in any assay of this set; here they are far more common. The call rests on the fitted dose curve; in most records, active means well fitted curve in the direction sought with a large enough effect; inconclusive means small, poorly fitted or top-dose-only effect, or another doubt; inactive means no such curve, though single readings can be large; an effect the other way counts as inactive or inconclusive. Potency means the concentration at half of the fitted maximal effect.
SMILES,L3MBTL1 inh,G9a block,BAZ2B inh,GLS inhibitor,JMJD2A Tudor inh,HP1b binding inh
O=C(CCCSc1nc2ccccc2s1)NCc1ccco1,-3%,79µM*,-1%,7%,-11%,0%
Cc1sc2ncnc(Nc3ccccc3)c2c1C,x,15%[12.7 µM],11%,16%,-24%[11.4 µM],-7%
CCOc1cc(CNCc2cccnc2)ccc1OCC(=O)NC(C)(C)C,2%,50µM*,u,-5%,-21%,28%
CN(C)c1cc[n+](CC(=O)Nc2ccc(Oc3ccccc3)cc2)cc1,25%,7%,-2%,-1%,-11%,22%
O=C(NCCN1C(=O)S/C(=C\c2cccnc2)C1=O)c1cc(S(=O)(=O)N2CCOCC2)ccc1F,-4%,40µM*,-6%,15%,u,40%
O=C1NC2(CCCCC2)C(=O)N1/N=C/c1ccccc1Br,x,14%,-16%,-1%,-15%,35%
Cc1ccc(C(=O)/C=C/c2cn(CC(O)CN3CCCCCC3)c3ccccc23)cc1 (stereo not given),x,u,u,2%,50µM*,-21%
COc1ccccc1CNC(=O)c1ccc(-c2nc(CS(=O)c3ccc(C)cc3)c(C)o2)cc1 (stereo not given),x,u,-19%,1%,-20%,23%
CN(C)CCSc1nnc(-c2ccccc2)o1,-3%,40µM*,11%,-2%,-1%[57.1 µM],-6%
CC(=C/C(=O)O)/C=C/c1ccco1,u,40µM*,-9%,4%,-18%,20%
O=C(c1cc(-c2ccncc2)nc2ccc(Br)cc12)N1CCN(Cc2ccc3c(c2)OCO3)CC1,2%,3%[59 µM],-11%,-4%,-32%,-8%
CC(C)Nc1nnc(SCC(=O)c2c(N)n(Cc3ccccc3)c(=O)n(C)c2=O)s1,7%,-17%,1%[57.1 µM],7%,7%,32%
COc1ccc(-c2n[nH]c(=S)n2C2CCCCC2)cc1,2%,2.5µM*,-7%,-10%,7.1µM*,17%
CS(=O)(=O)c1ccccc1-c1nnc(NC(=O)c2ccc3ncsc3c2)o1,21%,-14%[2.33 µM],50µM*,-4%,56µM*,61%
COc1cccc(CNC(=O)C2CCCN(S(=O)(=O)c3cn(C)cn3)C2)c1 (stereo not given),x,1%[12.7 µM],-2%,-5%,7%,25%
O=C(NCc1ccco1)c1nc2nc(-c3cccs3)cc(C(F)(F)F)n2n1,u,45µM*,u,-5%,-18%[57.1 µM],8%
O=C(COc1ccc(Cl)cc1)OCCNC12CC3CC(CC(C3)C1)C2,x,6%[12.7 µM],x,8%,x,x
COc1ccc(/C=N/NC(C)(C)C)c(OC)c1,0%,13µM*,u,-25%,-17%,17%
CCOC(=O)c1c(NC(=O)C(C)Sc2cn(CCNC(=O)c3ccc(OC)c(OC)c3)c3ccccc23)sc2c1CCC2 (stereo not given),x,u,-19%,-2%,u,24%
COc1ccc(-c2nnc(SCC(=O)Nc3ccc(C(=O)O)cc3)n2-c2ccc(Cl)cc2)cc1,x,8%,u,-2%,-24%,37%
Fc1ccc(Br)cc1C1C=C(c2ccc(Br)cc2)Nc2nnnn21 (stereo not given),x,11µM*,4%,-3%,4%,72%
COc1ccc(/C=C(/C(=O)c2cccs2)N2C=CC=CC2=C(C#N)C#N)cc1,0%,8.9µM*,-34%,u,u,-12%
CC(NCc1ccc([N+](=O)[O-])cc1)C1COc2ccccc2O1 (stereo not given),x,u,50µM*,-2%,7.9µM*,u
COc1ccccc1OCCNC1CCCC1,x,40µM*,u,-7%,3.5µM*,-17%
Cc1ccc(-c2nn(-c3cccc(F)c3)cc2CN(Cc2nccn2C)C(C)C)o1,-11%,10µM*,u,u,u,u
